Our source for the Potency values is PubChem BioAssay AID1347165 (National Center for Advancing Translational Sciences (NCATS), 2019).

In all, about 220,000 compounds went through this assay and about 5,700 (2.6%) were called active. A call without a number means that no potency is given here. Inconclusive results (about 18%) are left out. Calls follow the shape of the dose curve; as a rule, active = well fitted inhibition curve with a large enough effect; inconclusive = small, poorly fitted or top-dose-only effect; inactive = no such curve, though single readings can be large or run the other way. The sample as a whole holds a higher share of actives than the screen did.
Potency is read from the fitted curve at half-maximal effect.

Sequence of Lysine-specific demethylase 5B (Homo sapiens) (Q9UGL1 whole entry, looked up): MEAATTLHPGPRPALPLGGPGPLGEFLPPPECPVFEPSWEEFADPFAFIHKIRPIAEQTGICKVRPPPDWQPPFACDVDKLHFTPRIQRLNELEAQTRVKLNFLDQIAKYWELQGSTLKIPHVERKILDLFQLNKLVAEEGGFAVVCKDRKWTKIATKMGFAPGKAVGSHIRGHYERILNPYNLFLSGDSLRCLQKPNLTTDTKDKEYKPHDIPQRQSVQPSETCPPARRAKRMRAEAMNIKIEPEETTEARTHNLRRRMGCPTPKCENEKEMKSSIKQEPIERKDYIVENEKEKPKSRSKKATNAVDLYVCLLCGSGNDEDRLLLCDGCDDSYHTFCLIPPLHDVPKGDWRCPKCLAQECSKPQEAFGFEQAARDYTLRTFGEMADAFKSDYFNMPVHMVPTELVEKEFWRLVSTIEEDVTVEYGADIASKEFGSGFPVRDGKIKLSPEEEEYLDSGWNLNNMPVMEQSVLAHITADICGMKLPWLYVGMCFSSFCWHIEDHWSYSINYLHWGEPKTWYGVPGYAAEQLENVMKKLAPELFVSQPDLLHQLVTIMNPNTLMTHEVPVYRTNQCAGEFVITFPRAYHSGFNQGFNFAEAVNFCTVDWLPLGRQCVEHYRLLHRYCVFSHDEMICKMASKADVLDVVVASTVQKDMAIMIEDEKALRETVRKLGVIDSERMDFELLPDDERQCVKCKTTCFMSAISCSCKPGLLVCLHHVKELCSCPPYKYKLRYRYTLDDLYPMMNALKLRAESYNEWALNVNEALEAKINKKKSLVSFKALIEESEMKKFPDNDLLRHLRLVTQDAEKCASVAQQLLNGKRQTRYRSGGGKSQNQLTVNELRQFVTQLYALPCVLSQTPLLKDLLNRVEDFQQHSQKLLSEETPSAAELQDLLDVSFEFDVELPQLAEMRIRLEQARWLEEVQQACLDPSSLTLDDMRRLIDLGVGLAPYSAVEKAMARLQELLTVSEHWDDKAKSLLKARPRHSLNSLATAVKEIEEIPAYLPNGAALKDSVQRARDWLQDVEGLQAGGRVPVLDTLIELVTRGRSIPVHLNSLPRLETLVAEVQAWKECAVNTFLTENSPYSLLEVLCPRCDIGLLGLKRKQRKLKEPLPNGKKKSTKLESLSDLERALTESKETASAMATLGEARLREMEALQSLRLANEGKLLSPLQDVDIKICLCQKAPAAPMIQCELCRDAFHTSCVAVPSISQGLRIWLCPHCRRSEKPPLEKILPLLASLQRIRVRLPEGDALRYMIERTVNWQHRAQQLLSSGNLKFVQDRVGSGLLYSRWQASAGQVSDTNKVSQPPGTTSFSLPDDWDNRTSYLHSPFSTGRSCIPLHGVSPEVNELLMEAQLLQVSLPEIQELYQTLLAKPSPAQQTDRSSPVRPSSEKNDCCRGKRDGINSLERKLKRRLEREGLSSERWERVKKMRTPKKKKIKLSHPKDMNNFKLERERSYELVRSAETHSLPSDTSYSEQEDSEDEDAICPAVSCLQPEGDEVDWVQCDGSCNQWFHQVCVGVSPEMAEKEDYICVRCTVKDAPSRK

The target in this experiment is Lysine-specific demethylase 5B (Homo sapiens) (UniProt Q9UGL1). In words: Primary screen for KDM5B Histone Demethylases FDH-coupled qHTS. Also: nearly all actives have a fitted effect of over 70% in size. The conditions noted are these: FDH-coupled NADH fluorescence (FDH is formaldehyde dehydrogenase); series mostly up to 57.7 µM. In short, it runs like this:
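qHTS format, multiple compound concentrations. Buffer 50 mM HEPES pH 7.5/0.01% Tween-20; 200 nM KDM5BΔAP final; 10 min compound preincubation; substrate-mix levels 12.5 µM peptide, 25 µM α-KG, 0.25 mM NAD⁺; 30 min RT; ΔRFU.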
In the case of `CCCC1(CCC)NC(=O)N(Cc2ncc(-c3ccccc3)o2)C1=O`, the Potency entry was “inactive”.

As for `COc1ccc(-c2ncc3c(n2)OCCN(CC2CC2)C3=O)cc1`, the Potency was 35.5 µM (active). For the compound `CCCCS(=O)CC(O)CCl` (centres undefined), the Potency result was “inactive”. For `COc1ccc(-c2nc(CN3CCCC3c3nnc4ccccn34)co2)cc1` (centres undefined) the value was “inactive”; for `CC(C)C(NC(=O)Cc1ccc(N2CCCC2=O)cc1)c1nc2ccccc2[nH]1` (centres undefined), “inactive”. As to `CN1CCN([C@H]2CCN(C(=O)Cc3cccc(O)c3)C[C@H]2CCCO)CC1`, the Potency entry is “inactive”.

As to `CC(C)=CC(=O)N1C[C@@H](NC(=O)Nc2ccc(F)cc2F)C[C@H]1C(=O)N[C@H](Cc1ccccc1)C(N)=O`, the Potency entry is “inactive”.

Take `O=C(O)C(c1c[nH]c2ccc(Cl)cc12)N1CCCN(c2ccc(C(F)(F)F)cn2)CC1` (centres undefined): the Potency entry is “inactive”. Regarding `O=C(NC1CCN(c2cc(-c3ccccc3)[nH]n2)CC1)c1cccs1`, the Potency result is “inactive”. For `Cc1ccc(Nc2n[nH]nc2C(=O)Nc2ccc(C)cc2Cl)cc1` the value was “inactive”; for `O=C(NCc1ccc(Cl)cc1)c1cccn2nccc12`, 35.5 µM (active); for `O=Cc1cccc(-c2cc(F)cc(F)c2)c1`, “inactive”. As for `Cc1ccc(-c2ccc3nnc(CNC(=O)c4cccnc4)n3n2)cc1C`, the Potency was 31.6 µM (active).

For the compound `O=[S+]([O-])(Nc1cccnc1)c1ccc2c(c1)OCCN(Cc1ccc(F)cc1)C2`, the Potency entry was “inactive”. The value for `Cc1cc2oc(=O)cc(CN3CCN(S(=O)(=O)c4ccc5c(c4)OCCO5)CC3)c2cc1C(C)C` was “inactive”; that for `Oc1ccc(/C=C(/Cl)c2ncc(-c3ccc(F)cc3)o2)cc1` was “inactive”. As for `CCC(=O)Nc1cc(C(=O)NCc2ccc(N3CCOCC3)cc2)c2ccc(C)nc2c1`, the Potency was 14.1 µM (active). Turning to `c1ccc([C@@H]2CNC[C@H]2COCC2CC2)nc1`, the Potency was 15.8 µM (active).

As to `Cn1c(=O)c2c(nc(SCC(=O)Nc3ccccc3)n2Cc2ccccc2Cl)n(C)c1=O`, the Potency result is “inactive”. `Cc1cnc(CCNC(=O)c2ccco2)n1C1CCC1`: the Potency result was “inactive”.

For `N#CCCC(C#N)Cn1nc(-c2ccccc2)c2ccccc2c1=O` (centres undefined), the Potency result is “inactive”. For `Cc1nnc([C@H]2CCN(Cc3ccc(F)cc3)C2)o1` the value was “inactive”.

As to `O=c1[nH]c(-c2ccncc2)nc2c1CCN(S(=O)(=O)N1CCCC1)C2`, the Potency entry was “inactive”.

For `CCc1cc(=O)oc2c(C)c(OCC(=O)NCCN3CCOCC3)ccc12`, the Potency result is “inactive”. As for `Cc1ccc(C(=O)NC2CCN(C(=O)Nc3ccc(F)cc3)CC2)cc1`, the Potency entry was “inactive”. For the compound `CC(=O)N1CCCC2(C1)CN(C)c1ccc(C(=O)NC3CC3)cc12` (centres undefined), the Potency was 25.1 µM (active).

Regarding `Cc1cccc(-c2cnc3n[nH]c(-c4ccc5c(c4)OCO5)c3n2)c1`, the Potency entry was “inactive”. For `CCC(=O)Nc1ccc2nnc(-c3ccc(C(=O)Nc4ccc(OC)cc4)cc3)n2c1`, the Potency is 25.1 µM (active). As for `CCc1noc(-c2cccn3c(CNC(=O)c4cccc(Cl)c4)nnc23)n1`, the Potency is 31.6 µM (active). Take `Cc1csc(CNC(=O)N(C)Cc2ccc3c(c2)OCCO3)n1`: the Potency result is “inactive”. For the compound `COc1ccc(C(=O)N2CCCC3(C2)C(=NC2CCCC2)NC(=O)N3c2cc(F)cc(F)c2)cc1` (centres undefined), the Potency entry was “inactive”. Consider `Cc1ccc(C)c2c(=O)cc(CN3CCN(CCn4cncn4)CC3)[nH]c12`, for which the Potency was 25.1 µM (active). With `Cc1nnc(-c2cc(-c3ccccc3)ccn2)n1CCc1ccccc1`, the Potency result is “inactive”.

Consider `Cc1ccc(-c2csc3c2NC(=O)CC3c2ccc(C)cc2)cc1` (centres undefined), for which the Potency result was “inactive”.

With `Cc1ccccc1OCc1nnc(SCC(=O)c2ccc(Cl)cc2)n1C`, the Potency entry is “inactive”. Consider `NC(=O)CN1CCC(NC(=O)c2ccc(Oc3ccc(F)cc3)cc2)CC1`, for which the Potency entry was “inactive”. `Oc1c(C=Nc2ccc(F)c(Cl)c2)ccc2ccccc12`: the Potency entry was “inactive”. The value for `COc1ccc(NC(=O)Cc2c(C)c3ccc(OC)c(C)c3oc2=O)cc1OC` was “inactive”; that for `COc1ccccc1-c1nc(C(=O)NCc2cccs2)n2ccncc12` was 28.2 µM (active). Consider `Cc1cccc(-c2cccc(NC(=O)C3CCCN(C(=O)CC(F)(F)F)C3)c2)c1` (centres undefined), for which the Potency entry was “inactive”. For the compound `C=CCNC(=O)c1ccc2ccnn2c1`, the Potency was 31.6 µM (active). On to `CCCN1C(=O)Cc2cc(C(=O)NC3CC3)ccc21`, for which the Potency result was “inactive”. Take `CCn1c(SCC(=O)NC2=NCCS2)nnc1C(C)NC(=O)c1ccccc1F` (centres undefined): the Potency entry is “inactive”.

As for `CN1C(=O)CC(C(=O)O)C12CCN(CCc1ccccn1)CC2` (centres undefined), the Potency result was “inactive”. With `Cc1cccc2nnc(N3CCN(C(=O)c4ccc(F)c(F)c4)CC3)n12`, the Potency was 28.2 µM (active).

Regarding `CCS(=O)(=O)N1CCC(NS(=O)(=O)c2ccsc2C(=O)OC)CC1`, the Potency result was “inactive”. On to `COc1ccc(C(=O)Nc2cccc(-c3nnc4n3CCCC4)c2)cc1`, for which the Potency result was “inactive”. For the compound `CC1CCN(C(=O)C[C@@H]2c3nc(NC(=O)c4ccnc(Cl)c4)sc3C[C@@H]3[C@](C)(CO)[C@H](O)CC[C@]32C)CC1`, the Potency entry is “inactive”.

Consider `COc1ccc(CC(=O)Nc2ccc(C(=O)NC(C)(C)C)cc2)cc1`, for which the Potency result was “inactive”.

On to `Cc1ccc(CCC(=O)NCc2cccnc2)cc1`, for which the Potency result is “inactive”.

As to `COc1cccc(-c2cc(C3CCN(C(=O)Nc4ccccc4Cl)CC3)[nH]n2)c1`, the Potency result was “inactive”. On to `COc1cc(F)ccc1C(C)=O`, for which the Potency result is “inactive”. Consider `COC(=O)c1ccc(OCc2cccc(C#N)c2)c(OC)c1`, for which the Potency result was “inactive”.

Regarding `Fc1ccc(-c2cnc3n[nH]c(-c4ccc5c(c4)OCO5)c3n2)cc1`, the Potency entry was “inactive”. Consider `O=C(Nc1cccc(S(=O)(=O)N2CCCC2)c1)c1cccc2cccnc12`, for which the Potency result was “inactive”. On to `Fc1ccccc1CN1CCNc2cc(Nc3cccnc3)ncc2C1`, for which the Potency entry is “inactive”. Regarding `Cc1noc(C)c1COc1ccc(C(=O)NCCOc2ccccc2)cc1`, the Potency entry is “inactive”.

As for `Cc1ccccc1NC(=O)CN1C(=O)C(C)(C)c2ccccc21`, the Potency entry is “inactive”.

For `COc1ccc(OC)c(NC(=O)COc2c(C)cc(C)cc2C)c1`, the Potency result was “inactive”. Regarding `COc1cccc(N2C(=O)NC(=NC3CCCC3)C23CCN(C(=O)c2ccc(C)cc2)C3)c1` (centres undefined), the Potency result is “inactive”. As for `OC(c1nc2ccc(F)cc2[nH]1)C(O)c1nc2ccc(F)cc2[nH]1` (centres undefined), the Potency result was “inactive”. Consider `Cn1ncc(Br)c1C(=O)NC1CCCC1`, for which the Potency result was “inactive”. Consider `COc1ccccc1C(=O)N1CCC(n2cnnc2C2CC2)CC1`, for which the Potency entry is “inactive”. Regarding `COc1ccc(-c2c3c(=O)n(C)c(=O)n(C)c3c3n2C(C)(C)COC3c2cccc(OC)c2)cc1` (centres undefined), the Potency result was “inactive”.
